Screening data: PubChem BioAssay, National Center for Advancing Translational Sciences (NCATS)
Rows were chosen to be rich in hits. Some 4.4% of all compounds tested hit in one or more screens of this group.
TRHR enhancer: qHTS for Small Molecule Agonists and Allosteric Enhancers of Human TRH Receptor: Primary Screen for Enhancers; Thyrotropin-releasing hormone receptor (Homo sapiens), P34981; TRHR cells, fluo-8 calcium fluorescence, EC20 TRH enhancement; enhancement, % at 2 µM; 0.66% of 360,000 active; in the data active means enhancement above about 30%; further: 0% is about no effect
Target sequence (P34981 whole entry, looked up): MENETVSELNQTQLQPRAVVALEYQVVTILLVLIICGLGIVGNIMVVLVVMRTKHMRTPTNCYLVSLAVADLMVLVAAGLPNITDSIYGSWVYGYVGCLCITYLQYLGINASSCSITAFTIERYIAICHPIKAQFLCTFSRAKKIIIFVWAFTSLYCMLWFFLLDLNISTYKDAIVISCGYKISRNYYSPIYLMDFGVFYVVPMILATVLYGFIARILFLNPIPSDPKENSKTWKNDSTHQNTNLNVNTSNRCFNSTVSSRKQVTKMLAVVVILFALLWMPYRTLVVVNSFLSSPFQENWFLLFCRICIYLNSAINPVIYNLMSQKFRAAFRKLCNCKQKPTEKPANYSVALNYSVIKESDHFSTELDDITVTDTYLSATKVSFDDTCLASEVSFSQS
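TRHR-expressing cells loaded with fluo-8 calcium dye were read kinetically (ex 480/em 530) during compound addition, then stimulated with an EC20 of TRH (10 nM final). Enhancement of the Gq-mediated intracellular calcium response was scored.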
D1 agonist: Allosteric Agonists of the Human D1 Dopamine Receptor: qHTS. D(1A) dopamine receptor (Homo sapiens), P21728. HEK293 T-REx D1 cells, calcium flux, agonist mode. activation, % at 2 µM. 1% of 360,000 active. AID 504660, 2011; further: 0% is about no effect
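Agonism was scored from calcium flux recorded over 180 s (1 read/s) after pintool compound addition, following a 10-cycle baseline. Cells were inducible force-coupled HEK293 TREx D1, plated overnight at 30 C and loaded with no-wash calcium dye.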
D1 antag: Antagonist of Human D 1 Dopamine Receptor: qHTS. D(1A) dopamine receptor (Homo sapiens), P21728. HEK293 TREx D1 cells, calcium flux, dopamine EC80; active compounds read low. activity change, negative = inhibition, % at 10 µM. 3.2% of 360,000 active. AID 504652, 2011; in the data active means activity change below about -30%; further: on the % scale 0 is the no-effect control and ±100 the full control effect
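Kinetic fluorescence of a calcium dye serves as the read-out. D1-expressing Hek293 Trex cells, induced overnight at 30 C, are exposed to compound for 180 s before an EC80 dopamine addition, then read 180 s further.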
TRHR agonist: qHTS for Small Molecule Agonists and Allosteric Enhancers of Human TRH Receptor: Primary Screen for Agonists | TRHR cells, calcium flux fluo-8, FDSS agonist mode | activation, % at 2 µM | 0.18% of 360,000 active | AID 493084, 2011; further: 0% is about no effect
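Read-out: compound-evoked intracellular calcium rise in TRHR cells, fluo-8 dye, kinetic FDSS fluorescence at 1 s/cycle following a 10-cycle baseline. Cells cultured overnight before dye loading (30 min–1.5 h, RT).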
D1 PAM: Potentiators of Human D1 Dopamine Receptor: qHTS | HEK293 TREx D1 cells, calcium flux, dopamine EC20 potentiation | potentiation, % at 10 µM | 0.036% of 360,000 active; in the data active means potentiation above about 30%; further: 0% is about no effect
USP1 inh: Inhibitors of USP1/UAF1: Primary Screen. Ubiquitin carboxyl-terminal hydrolase 1 (Homo sapiens), O94782. 0.23% of 390,000 active. recombinant USP1/UAF1, Ub-Rhodamine cleavage fluorescence. Potency, µM (titrated, usually from 57.1 µM), without a hit: at the highest dose activity change, negative = inhibition, hits mostly inhibitors; active means well fitted inhibition curve with a large enough effect; inconclusive means small, poorly fitted or top-dose-only effect; inactive means no such curve, though single readings can be large or run the other way; further: potency means the concentration at half of the fitted maximal effect; on the % scale 0 is the no-effect control and ±100 the full control effect; nearly all actives have a fitted effect of over 60% in size
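1 nM enzyme complex + cpd, 15 min RT; start with Ub-Rho 150nM final; kinetic fluorescence ex 480/em 540, 6 reads q60 s. Buffer 50mM HEPES pH 7.8, 0.5mM EDTA, 0.1 mg/ml BSA, 1mM TCEP, 0.01% Tween-20.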
The depositor's hits bear a star; u = inconclusive; x = no result shown; ! = not active in a repeat. Unless noted, no stated cut-off is given here; in the data, active means activation above about 30%; inactive means the rest.

SMILES | TRHR enhancer | D1 agonist | D1 antag | TRHR agonist | D1 PAM | USP1 inh
CCOc1ccc(C(=O)NCCc2sc(-c3cccc(F)c3)nc2C)cc1OCC | -7 | 1 | -8 | 0 | 2 | -5%
Cc1cccc(-c2nnc(NC(=O)c3ccc(Cl)cc3)o2)c1 | 28 | 57* | 0 | 8 | 6 | -2%
COc1ccc(-c2cccc(NS(=O)(=O)c3cc(C)c(Cl)cc3C)c2)nn1 | 14 | 3 | 7 | 0 | 2 | -14%
COC(=O)C1(C)NC(c2ccc(O)cc2)C2C(=O)N(c3ccc(C)cc3)C(=O)C21 (configuration not stated) | 7 | 3 | -42* | 1 | -6 | -11%
COc1ccc(C(=O)Cn2nc(CNc3ccc(Br)cc3)[n+]3c2CCCCC3)cc1 | -2 | 5 | -4 | 0 | 0 | -7%
Cc1ccc(CNC(=O)CCCn2c(=O)c3ccccc3n(CC(=O)Nc3ccc(C)cc3)c2=O)cc1 | 0 | 3 | -8 | 0 | -2 | -22%
Cc1ccc(S(=O)(=O)/N=C2\C=C(NS(=O)(=O)c3ccccc3)C(=O)c3ccccc32)c(C)c1 | x | x | x | x | x | -14%
Cc1ccc(Nc2c(-c3ccc(N(C)C)cc3)nc3ccccn23)cc1 | 0 | 2 | -30* | -1 | -5 | -15%
Cc1ccc(N(CCC(=O)N2CCOCC2)S(=O)(=O)c2ccccc2)cc1 | 1 | 2 | -55* | 0 | x | -15%
Oc1ccc(/C=C/c2ccc3cccc(O)c3n2)cc1Br | 2 | 37* | -11 | 21 | 5 | u
Cc1sc(-n2cccc2)c(C(C)NC(=O)Nc2ccccc2Cl)c1C (configuration not stated) | -5 | 2 | -3 | 0 | -7 | -20%
CCOc1ccccc1NC(=O)COn1nnc2ccc(Cl)cc21 | 9 | 30* | -5 | 0 | 5 | 1%
CCOC(=O)c1c(S(=O)(=O)NCC(=O)N2CCN(c3ccccc3OC)CC2)c(C)n(C)c1C | -2 | 0 | -32*! | 0 | 3 | -26%
Cc1ccc([N+](=O)[O-])cc1-c1ccc(/C=C(\C#N)c2[nH]nc(N)c2C#N)o1 | -5 | 0 | -7 | 0 | -4 | -17%
COc1ccc(NC(=O)Cn2c3ncccc3c(=O)n2-c2ccc(C)c(C)c2)c(OC)c1 | 1 | 2 | 24 | -1 | -2 | -17%
CCOc1ccc(NC(=O)c2c[nH]n3c(=O)cc(C4CCN(C(=O)OC(C)(C)C)CC4)nc23)cc1 | -8 | 2 | -32* | 0 | -3 | u
COc1cc(CSc2nnnn2-c2ccc(C)cc2)cc(OC)c1OC | -3 | 39* | -7 | 0 | 0 | 8%
COc1ccc(-c2cn3nc(N4CCCC(C(=O)Nc5cc(C)ccc5C)C4)sc3n2)cc1 (configuration not stated) | 2 | -2 | 6 | 0 | 0 | u
COc1ccc(NC(=O)c2oc3ccccc3c2NC(=O)COc2ccc(C(C)C)cc2)c(OC)c1 | 5 | 1 | 0 | 0 | 0 | -12%
CCOC(=O)c1c(C)[nH]c(C)c1S(=O)(=O)N1CCCC(C(=O)Nc2cc(C)ccc2C)C1 (configuration not stated) | 11 | 3 | 2 | 0 | -3 | -25%
O=C1c2cccc3c([N+](=O)[O-])ccc(c23)C(=O)N1c1ccc(Cl)cn1 | -21 | 3 | -49* | 4 | -8 | u
Cn1cc(CCNC(=O)C2CCC(=O)N(CCc3ccc(Cl)cc3)C2)cn1 (configuration not stated) | -7 | 0 | -52* | 0 | -18 | -11%
Cc1ccc2cccc(NC(=O)c3ccc(-c4cc(Cl)ccc4Cl)o3)c2n1 | -4 | 1 | -7 | 2 | 0 | -10%
CCc1ccc(NC(=O)C(C)OC(=O)c2cc(=O)[nH]c3ccc(S(=O)(=O)Nc4ccc(F)cc4)cc23)cc1 (configuration not stated) | -20 | 3 | -37* | 0 | -12 | -26%
Cc1noc(C)c1CSCC(=O)N(C)CC(=O)Nc1ccc(Cl)cc1 | -3 | 3 | -44* | 0 | -8 | -21%
SMILES | TRHR enhancer | D1 agonist | D1 antag | TRHR agonist | D1 PAM | USP1 inh
Cc1ccccc1OCC(O)Cn1c(=N)n(Cc2ccccc2)c2ccccc21 (configuration not stated) | 13 | 45* | -38* | 2 | -16 | -18%
COc1ccc(C)cc1-n1nnnc1SCC(=O)Nc1cc(C)on1 | -2 | 3 | -51* | 0 | 7 | -1%
COc1ccc(N=Cc2sc(O)c3ccccc23)cc1 | 10 | 544* | -82* | -1 | 9 | u
O=c1oc2ccccc2cc1-c1cn2cc(Cc3ccc(Br)cc3)sc2n1 | -8 | 45* | 22 | 1 | 2 | -2%
O=C1S/C(=C/c2ccc(N3CCOCC3)o2)C(=O)N1Cc1c(F)cccc1Cl | -11 | 129* | x | 28 | 0 | u
CCOc1ccc(C(=O)c2cn(Cc3ccccc3)c3c(F)cc(F)cc3c2=O)cc1 | 33* | 6 | -28 | -1 | -2 | -15%
O=C(CC1SC(N2CCCCC2)=NC1=O)Nc1cccc(C(F)(F)F)c1 (configuration not stated) | 3 | 1 | -34* | -1 | -4 | -5%
CC1C(=O)N2CCCc3cc(S(=O)(=O)N4CCN(c5ccc(F)cc5)CC4)cc1c32 (configuration not stated) | -4 | 3 | -46* | 1 | 12 | -21%
Cc1ccc(C(=O)C2CCN(CC(=O)N3CCN(c4ccc(F)cc4)CC3)CC2)cc1 | 1 | 5 | -31* | 0 | -4 | -30%
Cc1cccc(C)c1NC(=O)CN(C)C(C)C(=O)Nc1ccccc1-c1ccccc1 (configuration not stated) | -4 | -3 | 18 | 1 | 4 | -2%
Cc1ccc(NC(=O)Cn2c(=O)n(Cc3ccc4c(c3)OCO4)c(=O)c3ccc(C(=O)NC4CCCCC4)cc32)c(C)c1 | -1 | 0 | -22 | 0 | 0 | -29%
O=C(NCCc1ccc(F)cc1)c1ccc(Cl)c(S(=O)(=O)N2CCOCC2)c1 | -7 | 10 | -33* | 1 | -9 | -16%
CCn1c(-c2ccco2)n[nH]c1=S | 0 | 1 | 2 | 0 | 3 | -8%
CCCCc1ccc(NC(=O)OC)cc1 | 2 | 82* | -29 | 0 | -8 | -17%
CCOc1ccc(S(=O)(=O)N2CCN(Cc3ccccc3)CC2)cc1 | 7 | 5 | -39* | -1 | 1 | -16%
CCCN1C2CCCC1CC(NC(=O)c1ccc(F)cc1)C2 (configuration not stated) | 3 | 1 | -12 | -1 | -3 | -8%
Cc1cc(C)cc(N2CCCn3c2nc2c3c(=O)n(CC(=O)OCc3ccccc3)c(=O)n2C)c1 | 2 | 4 | -29 | -1 | -11 | 2%
O=C(c1nc[nH]c1C(=O)N1CCc2ccccc2C1)N1CCc2ccccc2C1 | 7 | 0 | -66* | 0 | -2 | -12%
